Source: the supplement of paper PMC10338343
± gives the standard deviation. In all, about 6,600 sequences were measured (“pre-steady-state target cleavage rate”: median about 0.07, highest 2% from about 0.72 on). The entries come from a sample that favours the highest values as a whole.

System: MIWI (PIWIL1) piRISC loaded with Kctd7 piRNA (30 nt)
Experiment: pre-steady-state target cleavage rate (min^-1); MIWI and MILI are mouse PIWI proteins and EfPiwi is from a freshwater sponge; tags in brackets are library labels; higher = faster piRNA-guided slicing of the target
Conditions: guide: Kctd7 piRNA 5'p-UGUUAAUCUCUCAGAGAAGGUGACAGUGAU; auxiliary factor: 500 nM mouse GTSF1
Procedure: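 Cleave-'n-Seq: a library of target RNAs (target site embedded in constant flanks, ACAGCATTCCGCGTTAGTGATATCCG... 5' flank; DNA-blocked outside the site) at 0.1 nM was incubated with 1 nM active mouse MILI or MIWI piRISC (synthetic 5'-monophosphorylated piRNA guide) with or without 500 nM mouse GTSF1 at 33 °C for 1 min to 16 h. Uncleaved targets were sequenced and normalised to non-target controls, and the pooled three trials were fitted to a burst-and-steady-state model to give the pre-steady-state cleavage rate (min^-1; k3 is constrained to at most 1e-4). Sequence is the target site only; target names encode pairing extent (gX:gY) and contiguous / 1-mismatch / 2-mismatch / bulge geometry. Fits with R² ≤ 0 are excluded.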

| Sequence | pre-steady-state target cleavage rate |
| --- | --- |
| AUCACUCUCACCUUCUCUGAGAGAUUAACA | 0.551 ± 0.029 |
| UACACUGUCACCUUCUCUCUGAGAUUAACA | 0.0197 ± 0.0062 |
| UAGACUGUGACCUUCUCUGAGAGAUUAUCA | 0.246 ± 0.033 |
| UUCACUGUCACCUUACUCUGAGAGAUUAACA | 0.522 ± 0.026 |
| UAGUGACAGUCCUUACUCUGAGAGAUUAACA | 0.0326 ± 0.0043 |
| UUCUCUGUCACCUUCUCUGAGAGAUUAACA | 0.585 ± 0.031 |
| UAGUGAGUCAGCUUCUCUGAGAGAAUAACA | 0.199 ± 0.032 |
| AUCACUCAGACCUUCUCUGAGAGAUUAACA | 0.433 ± 0.024 |
| UUCACUGUCACCUUCUCUGAGAGAUUAACA [g2:g29:cont:t1A] | 0.717 ± 0.03 |
| UAGGCUGUCACCUUCUCUGAGAGAUUAACA | 0.803 ± 0.045 |
| AUCACUGUCACUUCUCUGAGAGAUUAACA | 0.628 ± 0.044 |
| UUCACUGUCACCUUGUCUGAGAGAUUUACA | 0.671 ± 0.12 |
| UUGACUGUCACCUACUCUGAGAGAUUAACA | 0.689 ± 0.041 |
| AUCACUGUCACAUUCUCUGAGAGAUUAACA | 0.799 ± 0.035 |
| UACACUGAGACCUUCUCUGAGAGAUAUUGA | 0.0195 ± 0.0074 |
| UACACUCUCACCUUCACUGAGAGAUUAACA | 0.256 ± 0.02 |
| UUCACUGUCACCUUCUCUGAGAGAAUUAACA | 0.641 ± 0.098 |
| AUCACUGUCUGCUUCUCUGAGAGAUUAACA | 0.74 ± 0.042 |
| AUCACUGUCACCGUUCUCUGAGAGAUUAACA | 0.774 ± 0.052 |
| UAGACUGUCACCUUGCUCUGAGAGAUUAACA | 0.358 ± 0.049 |
| UACACUGUUCACCUUCUCUGAGAGAUUAACA | 0.614 ± 0.025 |
| UAGUGACUCACGUUCUCUGAGAGAUAAACA | 0.119 ± 0.022 |
| ACACUGUCACCUUCUCUGAGAGAUUAACA | 0.772 ± 0.044 |
| UAGACUGUACACCUUCUCUGAGAGAUUAACA | 0.779 ± 0.055 |
| UAGUGUCACACCUUCUCUGAGAGAUAUUGA | 0.00616 ± 0.0033 |

| Sequence | pre-steady-state target cleavage rate |
| --- | --- |
| UUCAACUGUCACCUUCUCUGAGAGAUUAACA | 0.733 ± 0.039 |
| UAGUCAGUCACCAUCUCUGAGAGAUUAACA | 0.706 ± 0.04 |
| UACAUCUGUCACCUUCUCUGAGAGAUUAACA | 0.66 ± 0.027 |
| AUCACUGUCACCUUUCUCUGAGAGAUUAACA | 0.599 ± 0.034 |
| AACUCUGUCACCUUCUCUGAGAGAUUAACA | 0.715 ± 0.034 |
| UUCACUGUCACCUCCUCUGAGAGAUUAACA | 0.639 ± 0.021 |
| AUCACUGUCACCUUCUCCUGAGAGAUUAACA | 0.645 ± 0.17 |
| UAGUGACUCUCCUUCUCUGAGAGUUUAACA | 0.035 ± 0.007 |
| UUCACUGUCUCGUUCUCUGAGAGAUUAACA | 0.631 ± 0.035 |
| UACACUGUCACCUUCUCUGAGAGAUUAACU [g2:g28:cont:t1U] | 0.494 ± 0.059 |
| UAGACUGUCACCUUCUCUGUGAGAUUUUGA | 0.0048 ± 0.0033 |
| UAGUGAGUCACCUUCUCUGAGAGAAUAUCA | 0.124 ± 0.041 |
| UACACUGUCACCUUCUCUGAGACAUUUUGA | 0.00497 ± 0.0047 |
| UUCACUGUCUCCUUCUCUGAGAGAUUAACA | 0.685 ± 0.036 |
| UAGUGAGUCAGCCUUCUCUGAGAGAUUAACA | 0.176 ± 0.02 |
| UAGUGUGUCACCUACUCUCAGAGAUUAACA | 0.0454 ± 0.009 |
| AUCACUAGUCACCUUCUCUGAGAGAUUAACA | 0.724 ± 0.04 |
| UAGUGUGUCACCUUCUCUGAAGAGAUUAACA | 0.00762 ± 0.0051 |
| UAGACUGUCACCUUCUCUGAGAGAUUAAA | 0.141 ± 0.018 |
| UUCACUGUCACCUUCUCUCUCAGAUUAACA | 0.00363 ± 0.0035 |
| UAGACUGUCAACCUUCUCUGAGAGAUUAACA | 0.282 ± 0.023 |
| AUCUCUGUCACCAUCUCUGAGAGAUUAACA | 0.633 ± 0.03 |
| UAGUGACAGUGCCUUCUCUGAGAGAUUAACA | 0.356 ± 0.034 |
| UAGUGACUCACCUUCUCUGACAGAUUAACA | 0.393 ± 0.048 |
| UAGUCUGUCACCUUCUCACAGAGAUUAACA | 0.0188 ± 0.0059 |

| Sequence | pre-steady-state target cleavage rate |
| --- | --- |
| UACACUGUCACCUUCUGUGUGAGAUUAACA | 0.0849 ± 0.012 |
| UAGACUGUCACCUUCUCUGAGAGAUUAAUA | 0.414 ± 0.035 |
| UAGUGACUCACGUUCUCUGAGAGUUUAACA | 0.0255 ± 0.006 |
| UACACUGUCACCUUCUCUGAGACUUUAUGA | 0.00869 ± 0.0047 |
| UAGACUGUCACCUUCUCUGAGAGAUAAUCA | 0.0918 ± 0.018 |
| UAGUGUGUCACGUUCUCUGAGAGAAUAACA | 0.19 ± 0.037 |
| AUCACUGUCACCUUCAUCUGAGAGAUUAACA | 0.275 ± 0.053 |
| UAGUGUCUCAGCUUCUCUGAGAGAUUAACA | 0.437 ± 0.031 |
| UAGACUGUCUCCUUCUCUGAGAGAUUAACA | 0.662 ± 0.04 |
| AUCACUGUCACCAUUCUCUGAGAGAUUAACA | 0.741 ± 0.036 |
| AUCACUGUCACCUUCUCUGAGAGUAUUUGA | 0.109 ± 0.034 |
| AGCACUGUCACCUUCUCUGAGAGAUUAACA | 0.765 ± 0.044 |
| UUGACUGUCACCUUCUCUGAGAGAUUAAGA | 0.257 ± 0.034 |
| UACAGUGUCACCUUCUGUGAGAGAUUAACA | 0.662 ± 0.028 |
| UUCAGUGUCACCUACUCUGAGAGAUUAACA | 0.509 ± 0.033 |
| UAGACUGUCACCUUCUCUGAGAGCAUUAACA | 0.38 ± 0.025 |
| AUAACUGUCACCUUCUCUGAGAGAUUAACA | 0.675 ± 0.03 |
| UAGUCUGUCACCUUCUCUGAGAGUUUAACA | 0.365 ± 0.053 |
| UUCACUGUCACCUUGCUCUGAGAGAUUAACA | 0.747 ± 0.11 |
| UUCACUGUCACCGUUCUCUGAGAGAUUAACA | 0.729 ± 0.032 |
| GUCACUGUCACCUUCUCUGAGAGAUUAACA | 0.763 ± 0.04 |
| UACCACUGUCACCUUCUCUGAGAGAUUAACA | 0.773 ± 0.044 |
| AUCACUGACACCAUCUCUGAGAGAUUAACA | 0.603 ± 0.037 |
| UAGUGAGUCACCUACUCUGAGAGAUUAAGA | 0.13 ± 0.021 |
